Compounds without any hit were thinned out: in the full panel of roughly 83,000, 20% have a hit.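 In brief: 96-well plates, 48 h treatment, single concentration, percent growth endpoint.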 Unmarked numbers belong to inactive results. Calls of active or inactive are those of the source. The calls were made as follows: active = growth percent below 10; inactive = the rest.
Tested on: MDA-MB-468 breast
Assay: NCI-60 one-dose screen, 48 h (100 = growth as untreated, 0 = no growth, -100 = all killed)
Conditions: 10 µM unless noted

SMILES | growth
Oc1ccc2ccccc2c1N=Nc1nccs1 | -48.6% (active)
Nc1[nH]nc2nc(-c3ccccc3)n3c4ccccc4nc3c12 | 88.7%
O=C(CCCCCCN1CC(=O)N2[C@@H](c3cc(F)cc(F)c3)c3[nH]c4ccccc4c3C[C@H]2C1=O)NO | 50.4%
O=C(c1ccc(C(F)(F)F)c(Cl)c1)N(Cc1ccc(Cl)cc1)c1ccc(-c2cc(C(F)(F)F)[nH]n2)c(O)c1 | -11.5% (active)
CC1=CC=C(NC(=O)/C=C/c2ccccc2)CC1Nc1nccc(-c2cccnc2)n1 (stereo not given) | 3.07% (active)
FCc1nc2nc(Cl)c(Cl)nc2[nH]1 | 93.2%
COC(=O)C(C)Oc1ccc(OC#N)cc1 (stereo not given) | 99%
O=C1Nc2ccc(Br)cc2C1=N/C=c1\[nH]c(=O)/c(=C/c2ccc(Cl)cc2)s1 | 86.6%
c1ccc(OCc2nnc(-c3ccc(Oc4ccccc4)cc3)o2)cc1 | 111%
Nc1n[nH]c2cc(F)c([C@@H]3Nc4c(F)cc5[nH]ncc5c4[C@H]4C5CCC(C5)[C@@H]34)cc12 (stereo not given in full) | -0.149% (active)
COc1cc2ncnc(Nc3ccc(S(=O)(=O)Nc4cc(C)on4)cc3)c2cc1OCCCN1CCOCC1 | 103%
O=C(CCCSc1nc(-c2ccccc2)cc(-c2ccccc2)n1)NO | -38% (active)
O=C1/C(=C/c2ccc(Cl)cc2)N=C(c2ccccc2)N1CCc1cccs1 | 72.4%
C=C1C(=O)O[C@H]2[C@H]1CC/C(COC(=O)CSCSCC(=O)OC/C1=C/CC[C@@]3(C)O[C@H]3[C@H]3OC(=O)C(=C)[C@@H]3CC1)=C\CC[C@@]1(C)O[C@@H]21 | -14.2% (active)
COc1ccc(OC)c(C(=O)/C=C/c2cc3c(c(OC)c2OC)OCO3)c1 | 33.5%
COC(=O)C(=C\c1ccc2c(c1)OCO2)/C(=C/c1ccc2c(c1)OCO2)C(=O)OC | 111%
O=C(NCc1ccccc1)c1cccc([N+](=O)[O-])c1 | 93.8%
O=CN(SSN(C=O)C1CCCCC1)C1CCCCC1 | 108%
COc1cc(-c2nn(-c3cccc(NC(=O)c4ccc(Cl)c(C(F)(F)F)c4)c3)cc2-c2ccncc2)ccc1Cl | 54.4%
Nc1ccc(CC(=O)O)c(N)c1 | 88.5%

SMILES | growth
O=C(CSc1nc2ccc([N+](=O)[O-])cc2[nH]1)Nc1cccc(C(F)(F)F)c1 | -8.14% (active)
O=[N+]([O-])c1cccc(-c2nc3sccn3c2-c2ccnc(NCCCNS(=O)(=O)c3ccc(Cl)cc3)n2)c1 | 13.1%
Cn1cc(-c2nn3cc(-c4cccnc4)nc3s2)c2ccccc21 | -2.67% (active)
O=[N+]([O-])c1cc(S(=O)(=O)Oc2ccccc2)ccc1Cl | -78.1% (active)
Cc1cc(-c2noc(C(F)(F)F)n2)ccc1N1CCN(c2cc(C(=O)N(C)C)no2)CC1 | 15.2%
O=C1NC(=O)C(Cc2ccc(OCc3ccc(-c4cc(F)c(F)c(F)c4)cc3)cc2)S1 (stereo not given) | 53.4%
C#Cc1ccc(C(=O)NCc2ccc(/C=C/C(=O)c3nccn3C)cc2)cc1 | 18%
O=[N+]([O-])c1ccc(C=C2C(Cl)=C(Cl)C(Cl)=C2Cl)cc1 | 48.3%
COC(=O)[C@]12CC[C@@H](C)[C@H](C)[C@@H]1C1=CC[C@@H]3[C@@]4(C)CC(=O)[C@H](O)[C@@](C)(CO)[C@@H]4C(=O)C[C@@]3(C)[C@]1(C)CC2 | -4.93% (active)
CC(=O)COc1ccc(Cl)cc1Cl | 92.4%
COc1ccc2c(c1)c(-c1nonc1-c1c[nH]c3ccc(Br)cc13)cn2C | 52.4%
Cn1ccnc1C(=O)/C=C/c1ccc(CC(=O)Nc2cc(C(F)(F)F)cc(C(F)(F)F)c2)cc1 | 78%
COc1cc(NC(C)CCCNC(=O)CCC(=O)NCCCNCCCCCCCCCCNCCCNC(=O)CCC(=O)NCCCC(C)Nc2cc(OC)cc3cccnc23)c2ncccc2c1 (stereo not given) | -0.701% [8 µM] (active)
NC1=CSC2=N/C(=C\c3ccc(Cl)cc3)C(=O)N12 | 64.5%
CCSc1nc(Cl)c(C#N)c(-c2ccc(F)cc2)n1 | 84.2%
Nc1nc(N)c2c(n1)NC(c1cccc(Nc3ccnc4cc(C(F)(F)F)ccc34)c1)CC(c1ccc(Cl)cc1)=N2 (stereo not given) | 21.5%
CCCC(=O)Nc1ccccc1C(=O)O | 106%
O=C1COc2ccccc2C(=O)N1CCCCNc1ccccc1 | 94.5%
O=C1Nc2ccccc2/C1=C/c1ccc(CO)n1-c1ccc(Cl)cc1 | 27.8%
CN(CCCCN(C[C@H]1Cc2ncccc2CN1)[C@H]1CCCc2cccnc21)C1CCC(F)(F)CC1 | 95.3%

From PubChem BioAssay (NCI)
